The text below walks through data of PubChem BioAssay.

For assay [1], the system named is XIP peptide (Xip251-270) binding. The assay can be described thus: small-molecule binders of XIP peptide, primary screen, biochemical, small-molecule microarray, fluorescence 635/667 nm, 0.1 µg/mL protein (AID 1182). As to conditions: fluorescent protein binding, 635 nm, higher = more signal, called active from +8 up or from −8 down.
Another assay concerns XIP peptide (Xip251-270). The assay can be described thus: small-molecule binders of XIP peptide, primary screen, biochemical, small-molecule microarray, fluorescence 635/667 nm, 0.5 µg/mL protein (AID 1183). As to conditions: small-molecule microarray binding, fluorescence 635 nm; higher = more signal.
The nature of assay [2]: Plasmodium falciparum growth inhibition, primary screen, strain 3D7, DAPI fluorescence, 100 nL (AID 1184).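 Also: parasites grown inside human red blood cells in medium with human serum.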 The following applies: P. falciparum 3D7 growth, 3 d, higher = more signal.
Assay [3] deals with Homeobox protein Hox-A13 (Mus musculus) (UniProt Q62424). Put plainly: inhibitors of HoxA13-DNA binding, primary screen, biochemical, fluorescence polarization, labeled oligonucleotide (AID 1185). The following applies: 15 min, higher = more signal, called active from +8 up or from −8 down.
Chain of Homeobox protein Hox-A13 (Mus musculus) (Q62424 whole entry, looked up): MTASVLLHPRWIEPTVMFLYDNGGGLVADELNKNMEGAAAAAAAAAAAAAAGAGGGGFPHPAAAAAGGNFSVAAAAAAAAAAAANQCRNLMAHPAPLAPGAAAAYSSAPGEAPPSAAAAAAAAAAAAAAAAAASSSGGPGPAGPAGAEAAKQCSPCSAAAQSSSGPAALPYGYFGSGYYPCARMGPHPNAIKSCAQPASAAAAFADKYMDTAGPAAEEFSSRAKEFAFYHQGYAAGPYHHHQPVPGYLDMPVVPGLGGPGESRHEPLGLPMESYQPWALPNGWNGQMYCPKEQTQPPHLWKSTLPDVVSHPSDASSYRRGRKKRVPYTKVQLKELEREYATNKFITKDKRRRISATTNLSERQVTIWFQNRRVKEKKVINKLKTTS
A short description of assay [4]: inhibitors of hydroxyurea-induced Chk1 phosphorylation, primary screen, imaging, HeLa, phospho-Chk1 antibody, percent positive cells (AID 1186). As to conditions: hydroxyurea-induced phospho-Chk1 immunofluorescence imaging, higher = more signal.
A short description of assay [5]: inhibitors of hydroxyurea-induced Chk1 phosphorylation, primary screen, imaging, HeLa, phospho-Chk1 nuclear intensity (AID 1187). As to conditions: hydroxyurea-induced phospho-Chk1 immunofluorescence imaging, higher = more signal.

The source made the active and inactive calls. Unless noted, no rule for the calls is given here.

In the case of `CCOC(=O)c1ccc(NC(=O)O[C@H]2[C@H](OC(=O)Nc3ccc4c(c3)OCO4)[C@@H](OC(=O)Nc3ccc4c(c3)OCO4)[C@@H](OC)O[C@@H]2CO)cc1`, the composite z-score in assay [1] was 1.15 (inactive); in the assay with XIP peptide (Xip251-270), 0.894. For the same compound, the z-score in assay [2] was -2.42; in assay [3], -8.16 (active); in assay [4], -0.301 (inactive); in assay [5], -0.0975 (inactive).

With `CO[C@H]1O[C@H](CO)[C@@H](OC(=O)Nc2ccc3c(c2)OCO3)[C@H](OC(=O)c2cc3ccccc3[nH]2)[C@H]1OC(=O)c1cc2ccccc2[nH]1`, the composite z-score in assay [1] is 0.472 (inactive); with XIP peptide (Xip251-270), 0.374. Further, the z-score is -0.603 in assay [2], -4.88 (inactive) in assay [3], -0.308 (inactive) in assay [4] and -0.227 (inactive) in assay [5].

Take `OCC1CC(c2ccccc2)=NO1` (configuration not stated): the composite z-score in assay [1] is -0.336 (inactive); in the assay with XIP peptide (Xip251-270), -0.118. The z-score in assay [2] was 0.308; in assay [3], 0.0368 (inactive); in assay [4], -0.582 (inactive); in assay [5], -0.0558 (inactive).

Regarding `COc1ccc([Si](C)(C)[C@H]2[C@H](CCO)O[C@@]3(C(=O)N(Cc4cccc(N5C(=O)COc6ccccc65)c4)c4ccccc43)[C@@H]2C)cc1`, the composite z-score in assay [1] is 0.595 (inactive); in the assay with XIP peptide (Xip251-270), 0.649. Also, the z-score in assay [2] is -2.8; in assay [3] it was -1.2 (inactive); in assay [4] it was -0.327 (inactive); in assay [5], 0.208 (inactive).

In the case of `CC(C)[Si](C#C[Si](C(C)C)(C(C)C)C(C)C)(O[C@H](C)c1cn([C@H](CO)Cc2ccccc2)nn1)C(C)C`, the composite z-score is 0.183 (inactive) in assay [1] and 0.348 with XIP peptide (Xip251-270). The z-score in assay [2] is 0.67; in assay [3] it was -0.249 (inactive); in assay [4], -0.258 (inactive); in assay [5] it was -0.36 (inactive).

As to `COc1cc(CO)cc(I)c1O[C@H]1C=C(C(=O)NCCO)C[C@@H](NCc2ccc(F)cc2)[C@@H]1O`, the composite z-score in assay [1] is -0.35 (inactive); in the assay on XIP peptide (Xip251-270) it was 0.728. The z-score in assay [2] was -3.1; in assay [3], -7.05 (inactive); in assay [4] it was -0.926 (inactive); in assay [5], -2.03 (inactive).

On to `CN(C)CCCNC(=O)[C@@H]1c2ccccc2C(=O)N(Cc2ccccc2Cl)[C@H]1c1ccc(CO)cc1`, for which the values for the composite z-score (in assay [1]; with XIP peptide (Xip251-270)) were 0.596 (inactive) and 0.285, respectively. For the same compound, the z-score in assay [2] was -0.424; in assay [3], -2.58 (inactive); in assay [4], 0.0357 (inactive); in assay [5] it was 0.0322 (inactive).

Consider `COc1ccc([Si](C)(C)[C@@H]2[C@@H](CC(=O)N(CCO)Cc3ccccc3)O[C@]3(C(=O)N(Cc4cccc(N5CCOC5=O)c4)c4ccccc43)[C@H]2C)cc1`, for which the composite z-score in assay [1] was 1.18 (inactive); with XIP peptide (Xip251-270), 0.799. In addition, the z-score in assay [2] was -2.16; in assay [3] it was -2.52 (inactive); in assay [4], 0.437 (inactive); in assay [5], -0.0407 (inactive).

In the case of `C=C(/C(=C/C[C@H](OC(=O)c1ccncc1)c1ccc(CO)o1)c1cc(C(=O)OC)ccc1OC)C(C)C`, the composite z-score in assay [1] is 0.0474 (inactive); with XIP peptide (Xip251-270) it was 0.554. Further, the z-score in assay [2] is -0.114; in assay [3] it was -5.26 (inactive); in assay [4], -0.291 (inactive); in assay [5], -0.218 (inactive).

In the case of `C=C(/C(=C/C[C@H](OC(C)=O)c1ccccc1OCCO)c1cc(C(=O)OC)ccc1OC)C(C)C`, the composite z-score in assay [1] is -0.2 (inactive); in the assay with XIP peptide (Xip251-270), -0.239. The z-score in assay [2] was -2.42; in assay [3] it was -4.07 (inactive); in assay [4] it was -0.0815 (inactive); in assay [5] it was -0.292 (inactive).

As for `COC(=O)c1ccc([C@H](NC(=O)c2ccco2)[C@]2(C)C[C@H]2C2CCCCC2)cc1`, the composite z-score in assay [1] is -0.235 (inactive); in the assay with XIP peptide (Xip251-270), -0.727. Besides, the z-score in assay [2] is -0.414; in assay [3], -2.66 (inactive); in assay [4] it was 0.089 (inactive); in assay [5] it was -0.229 (inactive).

Take `O=C(NCC(F)(F)F)[C@@H]1c2ccccc2C(=O)N(Cc2ccccc2C(F)(F)F)[C@H]1c1ccc(CO)cc1`: the composite z-score in assay [1] is 0.774 (inactive); in the assay on XIP peptide (Xip251-270) it was 0.374. Moreover, the z-score is -0.485 in assay [2], -2.95 (inactive) in assay [3], 0.0364 (inactive) in assay [4] and -0.0409 (inactive) in assay [5].

In the case of `COc1ccccc1CN1C(=O)c2ccccc2[C@@]2(Cc3ccccc3N(CC(F)(F)F)C2=O)[C@@H]1c1ccc(CO)cc1`, the composite z-score in assay [1] was 0.182 (inactive); in the assay on XIP peptide (Xip251-270), 0.555. Besides, the z-score in assay [2] is -0.384; in assay [3], -0.814 (inactive); in assay [4], 0.149 (inactive); in assay [5], 0.312 (inactive).

Consider `O=C(CS)NCCCCCCNC(=O)[C@H]1C[C@H]2C(=O)N[C@@H](Cc3ccccc3)C(=O)N2[C@H]1c1ccc(O)cc1`, for which the composite z-score is 0.398 (inactive) in assay [1] and 0.849 in the assay on XIP peptide (Xip251-270). Moreover, the z-score is -0.0607 in assay [2], -1.23 (inactive) in assay [3], -0.836 (inactive) in assay [4] and -0.555 (inactive) in assay [5].

As to `O=C1O[C@H](c2ccccc2)[C@H](c2ccccc2)N2[C@H]1[C@@H](C(=O)N1CCN(c3ncccn3)CC1)[C@]1(C(=O)Nc3ccc(C#CC4(O)CCCCCC4)cc31)[C@H]2c1ccc(OCCO)cc1`, the composite z-score in assay [1] is 2.51 (inactive); with XIP peptide (Xip251-270), 0.781. Further, the z-score in assay [2] is -2.13; in assay [3] it was 0.271 (inactive); in assay [4] it was 0.354 (inactive); in assay [5] it was 0.527 (inactive).

For the compound `C=CCC(OC(C)=O)[C@@H]1[C@@H](N(Cc2cc3ccccc3o2)C(=O)c2ccc(C)cc2)c2cc(OCCCO)ccc2N1C(=O)Cc1ccc(OC)cc1` (some centres not stated), the figures for the composite z-score (in assay [1]; in the assay with XIP peptide (Xip251-270)) were -0.23 (inactive) and 0.0544, respectively. The z-score in assay [2] was -0.901; in assay [3] it was -2.07 (inactive); in assay [4] it was -0.0554 (inactive); in assay [5] it was -0.601 (inactive).

In the case of `CCCCC=C[C@@H](NC(=O)c1ccc(-c2ccccc2)cc1)c1ccccc1`, the composite z-score is -0.464 (inactive) in assay [1] and -0.102 in the assay on XIP peptide (Xip251-270). In addition, the z-score in assay [2] was 0.067; in assay [3] it was -3.89 (inactive); in assay [4] it was -0.85 (inactive); in assay [5], -1.37 (inactive).
